Experimental data reported in PubChem BioAssay (NCATS).
Values joined by “and” are separate entries in the source; they are usually repeats but may differ in a detail not shown here. Identical values can stand only once. Inconclusive results are not listed. The source holds several records for some structures; these can differ, active in one and inactive in another. Active and inactive are the calls of the source. Unless noted, calls come from the whole dose curve; as a rule, active = well fitted curve in the direction sought with a large enough effect; inconclusive = small, poorly fitted or top-dose-only effect, or another doubt; inactive = no such curve, though single readings can be large; an effect the other way counts as inactive or inconclusive.

Legend:
[1] = qHTS profiling of the MIPE4 collection as inhibitors of Plasmodium falciparum (3D7) proliferation (AID 743344; call rule not given here;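 note: scaled between DMSO vehicle wells and 0.29 µM artemisinin as full inhibition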); conditions: P. falciparum 3D7 in erythrocytes, SYBR Green DNA fluorescence, 72 h; at 28.5 µM unless noted
In short: (§1)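 Erythrocytes infected with P. falciparum (0.3% parasitemia, 2.5% hematocrit) incubated with compounds 72 h at 37 C, 5% CO2. Lysis with saponin/Triton buffer containing SYBR Green I, overnight at room temperature in the dark; DNA fluorescence (485/535 nm) normalised to 0.29 uM artemisinin and DMSO.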

[2] = qHTS profiling of the MIPE4 collection as inhibitors of Plasmodium falciparum (DD2) proliferation (AID 743345; call rule not given here); conditions: P. falciparum Dd2 in erythrocytes, SYBR Green DNA, 72 h; at 28.5 µM unless noted
In short: as §1

[3] = qHTS profiling of the MIPE4 collection as inhibitors of Plasmodium falciparum (DD2) proliferation (Rep 2) (AID 743346; call rule not given here); conditions: P. falciparum Dd2 in erythrocytes, SYBR Green DNA, 72 h; at 28.5 µM unless noted
In short: as §1

[4] = qHTS profiling of the MIPE4 collection as inhibitors of Plasmodium falciparum (HB3) proliferation (AID 743347; call rule not given here;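 note: plate controls were DMSO vehicle wells for no effect and artemisinin wells for full effect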); conditions: P. falciparum HB3 in erythrocytes, SYBR Green DNA, 72 h; at 28.5 µM unless noted
In short: as §1

[5] = High-throughput drug toxicity screening in the BPDCN cell line Gen2.2 (AID 1224824; call rule not given here;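 note: cells exposed to compounds for 48 h before reading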); conditions: Gen2.2 BPDCN cells; at 45.8 µM (top of the series) unless noted
In short: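 CellTiter-Glo luminescence read after 48 h compound exposure at 37 C defines viability; percent activity set with DMSO as 100% and bortezomib (9.2 uM final) as 0%. 500 exponentially growing cells per well, RPMI plus 10% FBS.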

[6] = High-throughput drug toxicity screening in the BPDCN cell line Cal-1 (AID 1224825; call rule not given here); conditions: Cal-1 BPDCN cell viability, qHTS; at 45.8 µM (top of the series) unless noted
In short: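 500 Cal-1 cells/well, RPMI + glutamine + 10% FBS (phenol red-free); cpd added by pin tool; 48 h, 37C, 5% CO2; CTG 15 min RT, lumi read. Normalised: DMSO 100%, bortezomib 9.2 uM 0%.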

[7] = qHTS assay for measurement of the activity of small molecule inhibitors on Zika virus induced Caspase-3 activity in human iPSC derived neural progenitor cells (hNPCs) (AID 1224857); note: nearly all actives have a fitted effect of over 65% in size; note: potency is the fitted concentration of half-maximal effect
In short: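 Cells were plated at 350 per well and grown 16 to 20 hours. Compound pretreatment lasted one hour, after which ZIKV (2 FFU/cell) was added for 6 hours. Percent inhibition was normalized between uninfected and infected controls.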

[8] = qHTS assay for measurement of the activity of small molecule inhibitors on Zika virus induced Caspase-3 activity in human astrocytoma cells (AID 1224859);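 note: plate controls were ZIKV-infected untreated cells for no effect and uninfected cells for full effect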
In short: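 Percent inhibition of virus-induced caspase-3/7 signal is calculated against uninfected and ZIKV-infected control cells. Cells are SNB-19, infected at 2 FFU/cell for 6 h after 1 h compound exposure.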

[9] = qHTS Screen of the MIPE 4.0 Collection Against Ewings Sarcoma (RDES) (AID 1259252); note: nearly all actives have a fitted effect of over 35% in size; note: potency is the fitted concentration of half-maximal effect
In short: (§2)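 After a 4 h attachment period in RPMI/5% FBS, cells were pin-dosed with test compounds; DMSO served as negative and 9.2 uM bortezomib (final) as positive control. Luminescent CellTiter-Glo signal at 48 h defined viability.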

[10] = qHTS Screen of the MIPE 4.0 Collection Against Ewings Sarcoma (EW8) (AID 1259255); note: nearly all actives have a fitted effect of over 35% in size; note: potency is the fitted concentration of half-maximal effect;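 for viability: 100% = DMSO-treated cells and 0% = medium-only wells without cells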
In short: as §2

[11] = qHTS Screen of the MIPE 4.0 Collection Against Ewings Sarcoma (TC32) (AID 1259256); note: nearly all actives have a fitted effect of over 45% in size; note: potency is the fitted concentration of half-maximal effect
In short: as §2

[12] = qHTS assay to identify small molecule inhibitors of chordoma cells - UCH-1 (AID 1259355); note: nearly all actives have a fitted effect of over 55% in size; note: potency is the fitted concentration of half-maximal effect
In short: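 Seed 800 cells per well; incubate overnight at 37 C, 5% CO2. Add test compounds (15 concentrations), then the auranofin–topoisomerase-agent combination. Incubate 48hr, add CellTiter-Glo, wait 30min, read luminescence.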

[13] = qHTS assay to identify small molecule inhibitors of chordoma cells - UCH-2 (AID 1259356); note: potency is the fitted concentration of half-maximal effect

CNS(=O)(=O)CCc1ccc2[nH]cc(C3CCN(C)CC3)c2c1
parasite growth, % of DMSO control [1]: 97.5% | parasite growth remaining, % of DMSO control (lower = more inhibition) [2]: 87.2% | parasite growth, % of control (lower = inhibition) [3]: 92.8% | growth, % of control [4]: 92.7% | cell viability, % of control (lower = more cytotoxic) [5]: 238% | viability (% of control) [6]: 23.9% | Potency [7]: inactive | Potency [8]: inactive | Potency [9]: 0.372 µM (active) | Potency [10]: 2.64 µM (active) | Potency [11]: 1.48 µM (active)

O=C(O)c1cccnc1
parasite growth, % of DMSO control [1]: 91.9% | parasite growth, % of control (lower = inhibition) [3]: 95.2% | growth, % of control [4]: 87.4% | cell viability, % of control (lower = more cytotoxic) [5]: 127% | viability (% of control) [6]: 87.6% | Potency [7]: inactive | Potency [8]: inactive | Potency [9]: inactive | Potency [10]: inactive | Potency [11]: inactive | Potency [12]: inactive | Potency [13]: inactive

CC(C)NCC(O)c1ccc(NS(C)(=O)=O)cc1 (stereo unspecified)
parasite growth, % of DMSO control [1]: 44.4% | parasite growth, % of control (lower = inhibition) [3]: 30.5% | growth, % of control [4]: 52.5% | cell viability, % of control (lower = more cytotoxic) [5]: 203% | viability (% of control) [6]: 120% | Potency [7]: inactive | Potency [8]: inactive | Potency [9]: 5.9 µM (active) | Potency [10]: 16.6 µM (active) | Potency [12]: inactive | Potency [13]: inactive

CCn1cc(C(=O)O)c(=O)c2cc(F)c(N3CCNCC3)cc21
cell viability, % of control (lower = more cytotoxic) [5]: 113% | viability (% of control) [6]: 104% | Potency [7]: inactive | Potency [8]: inactive | Potency [9]: inactive | Potency [10]: inactive | Potency [11]: inactive | Potency [12]: inactive | Potency [13]: inactive

CN(C)c1ccc(C(=C2C=CC(=[N+](C)C)C=C2)c2ccc(N(C)C)cc2)cc1
parasite growth, % of DMSO control [1]: 2.71% | parasite growth remaining, % of DMSO control (lower = more inhibition) [2]: 5.08% | parasite growth, % of control (lower = inhibition) [3]: 6.31% | growth, % of control [4]: 2.46% | cell viability, % of control (lower = more cytotoxic) [5]: 1.19% | viability (% of control) [6]: 1.42% | Potency [7]: inactive | Potency [8]: inactive | Potency [9]: 0.372 µM (active) | Potency [10]: 0.418 µM (active) | Potency [11]: inactive | Potency [12]: 22.4 µM (active) | Potency [13]: 7.3 µM (active)

CO[C@@H]1[C@@H](OC(N)=O)[C@@H](O)[C@H](Oc2ccc3c(O)c(NC(=O)c4ccc(O)c(CC=C(C)C)c4)c(=O)oc3c2C)OC1(C)C
parasite growth, % of DMSO control [1]: 61% | parasite growth remaining, % of DMSO control (lower = more inhibition) [2]: 75.8% | parasite growth, % of control (lower = inhibition) [3]: 39.2% | growth, % of control [4]: 45.7% | cell viability, % of control (lower = more cytotoxic) [5]: 13.9% | viability (% of control) [6]: 44% | Potency [7]: inactive | Potency [8]: inactive | Potency [9]: 5.9 µM (active) | Potency [10]: 2.09 µM (active) | Potency [11]: 5.9 µM (active) | Potency [12]: inactive | Potency [13]: inactive

CCCCc1oc2ccc(NS(C)(=O)=O)cc2c1C(=O)c1ccc(OCCCN(CCCC)CCCC)cc1
parasite growth, % of DMSO control [1]: 7.48% | parasite growth remaining, % of DMSO control (lower = more inhibition) [2]: 6.73% | parasite growth, % of control (lower = inhibition) [3]: 18.2% | growth, % of control [4]: 7.93% | cell viability, % of control (lower = more cytotoxic) [5]: 5.11% | viability (% of control) [6]: 4.81% | Potency [7]: inactive | Potency [8]: inactive | Potency [9]: 23.5 µM (active) | Potency [10]: 16.6 µM (active) | Potency [11]: 20.9 µM (active)

CCCc1cc(C(N)=S)ccn1
parasite growth, % of DMSO control [1]: 6.05% | parasite growth, % of control (lower = inhibition) [3]: 14% | cell viability, % of control (lower = more cytotoxic) [5]: 119% | viability (% of control) [6]: 93.7% | Potency [7]: inactive | Potency [8]: inactive | Potency [9]: inactive | Potency [10]: inactive | Potency [11]: inactive | Potency [12]: inactive | Potency [13]: inactive

Nc1nc(F)nc2c1ncn2[C@@H]1O[C@H](CO)[C@@H](O)[C@@H]1O
parasite growth remaining, % of DMSO control (lower = more inhibition) [2]: 19.5% | parasite growth, % of control (lower = inhibition) [3]: 12% | cell viability, % of control (lower = more cytotoxic) [5]: 9.4% | viability (% of control) [6]: 3.53% | Potency [7]: inactive | Potency [8]: inactive | Potency [9]: 0.59 µM (active) | Potency [10]: 0.469 µM (active) | Potency [11]: 1.32 µM (active) | Potency [12]: inactive | Potency [13]: inactive

CN1CCCC(n2nc(Cc3ccc(Cl)cc3)c3ccccc3c2=O)CC1 (stereo unspecified)
parasite growth remaining, % of DMSO control (lower = more inhibition) [2]: 14% | parasite growth, % of control (lower = inhibition) [3]: 7.67% | cell viability, % of control (lower = more cytotoxic) [5]: 9.12% | viability (% of control) [6]: 7.4% | Potency [7]: inactive | Potency [8]: inactive | Potency [9]: 1.05 µM (active) | Potency [10]: 8.33 µM (active) | Potency [11]: 3.72 µM (active) | Potency [12]: inactive | Potency [13]: inactive

CNCC[C@H](Oc1cccc2ccccc12)c1cccs1
parasite growth, % of DMSO control [1]: 6.18% | parasite growth remaining, % of DMSO control (lower = more inhibition) [2]: 7.89% | parasite growth, % of control (lower = inhibition) [3]: 14.2% | cell viability, % of control (lower = more cytotoxic) [5]: 8.39% | viability (% of control) [6]: 39.6% | Potency [7]: inactive and 23.5 µM (active) | Potency [8]: inactive | Potency [9]: 2.35 µM (active) | Potency [10]: 7.43 µM (active) | Potency [11]: 5.26 µM (active) | Potency [13]: inactive

COC(c1ccccc1)(c1ccccc1)[C@H](Oc1nc(C)cc(C)n1)C(=O)O
parasite growth, % of DMSO control [1]: 102% | parasite growth remaining, % of DMSO control (lower = more inhibition) [2]: 102% | parasite growth, % of control (lower = inhibition) [3]: 81.2% | growth, % of control [4]: 105% | cell viability, % of control (lower = more cytotoxic) [5]: 195% | viability (% of control) [6]: 121% | Potency [7]: inactive | Potency [8]: inactive | Potency [9]: inactive | Potency [10]: inactive | Potency [11]: inactive | Potency [12]: inactive | Potency [13]: inactive

COc1cccc(N(C)C(=S)Oc2ccc3c(c2)CCCC3)n1
parasite growth, % of DMSO control [1]: 47.9% | parasite growth remaining, % of DMSO control (lower = more inhibition) [2]: 82.7% | parasite growth, % of control (lower = inhibition) [3]: 34.5% | cell viability, % of control (lower = more cytotoxic) [5]: 245% | viability (% of control) [6]: 76.1% | Potency [7]: inactive | Potency [8]: inactive | Potency [9]: inactive | Potency [10]: inactive | Potency [11]: inactive | Potency [12]: inactive | Potency [13]: inactive

COc1cc(NS(=O)(=O)c2ccc(N)cc2)nc(OC)n1
parasite growth, % of DMSO control [1]: 39.3% | parasite growth remaining, % of DMSO control (lower = more inhibition) [2]: 96.8% | parasite growth, % of control (lower = inhibition) [3]: 87.6% | cell viability, % of control (lower = more cytotoxic) [5]: 129% | viability (% of control) [6]: 104% | Potency [7]: inactive | Potency [8]: inactive | Potency [9]: inactive | Potency [10]: inactive | Potency [11]: inactive | Potency [12]: inactive | Potency [13]: inactive
